ChEMBL document CHEMBL2218924, “A broad activity screen in support of a chemogenomic map for kinase signalling research and drug discovery” (Biochem J, 2013)

Legend:
[1] = target: T1, Ephrin type-B receptor 1 (Homo sapiens) (UniProt P54762); conditions: at 10 µM
T1 sequence (whole entry): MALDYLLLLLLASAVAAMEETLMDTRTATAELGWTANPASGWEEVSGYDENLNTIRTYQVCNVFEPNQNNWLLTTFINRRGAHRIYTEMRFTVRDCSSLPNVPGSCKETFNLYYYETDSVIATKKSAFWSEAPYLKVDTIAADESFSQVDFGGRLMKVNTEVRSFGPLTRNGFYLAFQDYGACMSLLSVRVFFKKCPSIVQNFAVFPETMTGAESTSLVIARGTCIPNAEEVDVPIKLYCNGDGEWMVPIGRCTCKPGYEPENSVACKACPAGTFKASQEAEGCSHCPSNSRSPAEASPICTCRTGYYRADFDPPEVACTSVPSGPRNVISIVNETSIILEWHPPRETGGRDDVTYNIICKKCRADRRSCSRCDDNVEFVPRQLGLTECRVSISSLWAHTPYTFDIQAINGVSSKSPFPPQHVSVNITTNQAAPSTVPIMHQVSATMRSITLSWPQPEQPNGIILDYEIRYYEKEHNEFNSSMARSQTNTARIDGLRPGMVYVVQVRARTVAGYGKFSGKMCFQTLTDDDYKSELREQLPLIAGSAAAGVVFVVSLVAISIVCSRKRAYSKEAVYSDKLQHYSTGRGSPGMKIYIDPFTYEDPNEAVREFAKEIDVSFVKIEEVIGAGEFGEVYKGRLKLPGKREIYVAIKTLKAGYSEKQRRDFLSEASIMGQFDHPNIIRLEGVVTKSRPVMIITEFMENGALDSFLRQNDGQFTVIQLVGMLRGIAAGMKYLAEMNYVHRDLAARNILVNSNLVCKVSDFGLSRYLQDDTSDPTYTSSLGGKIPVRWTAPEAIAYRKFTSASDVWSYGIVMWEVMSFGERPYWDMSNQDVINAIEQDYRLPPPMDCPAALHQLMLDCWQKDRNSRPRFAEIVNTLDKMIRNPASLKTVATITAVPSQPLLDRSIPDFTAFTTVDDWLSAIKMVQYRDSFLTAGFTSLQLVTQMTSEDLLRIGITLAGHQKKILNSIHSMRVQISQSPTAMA

[2] = target: T2, Ephrin type-B receptor 2 (Homo sapiens) (UniProt P29323); conditions: at 1 µM
T2 sequence (whole entry): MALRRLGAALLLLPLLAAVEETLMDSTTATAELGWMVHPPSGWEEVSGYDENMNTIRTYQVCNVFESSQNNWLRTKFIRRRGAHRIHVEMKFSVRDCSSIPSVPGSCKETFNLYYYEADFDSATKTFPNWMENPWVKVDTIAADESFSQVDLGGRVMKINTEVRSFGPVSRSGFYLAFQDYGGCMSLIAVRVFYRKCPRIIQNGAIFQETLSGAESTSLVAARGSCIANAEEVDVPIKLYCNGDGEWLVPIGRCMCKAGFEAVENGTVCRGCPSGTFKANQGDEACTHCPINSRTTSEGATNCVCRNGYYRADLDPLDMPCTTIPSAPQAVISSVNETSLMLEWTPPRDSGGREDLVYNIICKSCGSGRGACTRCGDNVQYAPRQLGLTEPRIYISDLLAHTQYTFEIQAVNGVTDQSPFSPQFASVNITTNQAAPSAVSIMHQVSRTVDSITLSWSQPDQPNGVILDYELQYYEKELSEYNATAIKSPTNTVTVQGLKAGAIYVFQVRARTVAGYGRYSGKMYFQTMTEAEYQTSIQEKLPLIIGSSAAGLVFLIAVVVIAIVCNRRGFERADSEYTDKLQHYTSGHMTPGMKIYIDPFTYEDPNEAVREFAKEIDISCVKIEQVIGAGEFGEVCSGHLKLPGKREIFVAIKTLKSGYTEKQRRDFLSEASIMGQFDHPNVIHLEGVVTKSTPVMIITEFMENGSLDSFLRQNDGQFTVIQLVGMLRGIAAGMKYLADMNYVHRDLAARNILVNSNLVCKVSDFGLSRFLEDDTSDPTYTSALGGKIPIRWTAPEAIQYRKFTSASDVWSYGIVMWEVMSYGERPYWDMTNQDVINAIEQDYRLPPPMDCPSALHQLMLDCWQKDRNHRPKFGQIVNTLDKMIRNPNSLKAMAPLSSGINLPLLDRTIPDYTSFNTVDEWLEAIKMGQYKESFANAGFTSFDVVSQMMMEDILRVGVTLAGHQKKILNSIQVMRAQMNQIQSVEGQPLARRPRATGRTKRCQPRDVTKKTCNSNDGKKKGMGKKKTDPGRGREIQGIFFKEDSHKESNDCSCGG

[3] = target: T2, Ephrin type-B receptor 2 (Homo sapiens); conditions: at 10 µM
[4] = target: T3, Ephrin type-B receptor 3 (Homo sapiens) (UniProt P54753); conditions: at 1 µM
T3 sequence (whole entry): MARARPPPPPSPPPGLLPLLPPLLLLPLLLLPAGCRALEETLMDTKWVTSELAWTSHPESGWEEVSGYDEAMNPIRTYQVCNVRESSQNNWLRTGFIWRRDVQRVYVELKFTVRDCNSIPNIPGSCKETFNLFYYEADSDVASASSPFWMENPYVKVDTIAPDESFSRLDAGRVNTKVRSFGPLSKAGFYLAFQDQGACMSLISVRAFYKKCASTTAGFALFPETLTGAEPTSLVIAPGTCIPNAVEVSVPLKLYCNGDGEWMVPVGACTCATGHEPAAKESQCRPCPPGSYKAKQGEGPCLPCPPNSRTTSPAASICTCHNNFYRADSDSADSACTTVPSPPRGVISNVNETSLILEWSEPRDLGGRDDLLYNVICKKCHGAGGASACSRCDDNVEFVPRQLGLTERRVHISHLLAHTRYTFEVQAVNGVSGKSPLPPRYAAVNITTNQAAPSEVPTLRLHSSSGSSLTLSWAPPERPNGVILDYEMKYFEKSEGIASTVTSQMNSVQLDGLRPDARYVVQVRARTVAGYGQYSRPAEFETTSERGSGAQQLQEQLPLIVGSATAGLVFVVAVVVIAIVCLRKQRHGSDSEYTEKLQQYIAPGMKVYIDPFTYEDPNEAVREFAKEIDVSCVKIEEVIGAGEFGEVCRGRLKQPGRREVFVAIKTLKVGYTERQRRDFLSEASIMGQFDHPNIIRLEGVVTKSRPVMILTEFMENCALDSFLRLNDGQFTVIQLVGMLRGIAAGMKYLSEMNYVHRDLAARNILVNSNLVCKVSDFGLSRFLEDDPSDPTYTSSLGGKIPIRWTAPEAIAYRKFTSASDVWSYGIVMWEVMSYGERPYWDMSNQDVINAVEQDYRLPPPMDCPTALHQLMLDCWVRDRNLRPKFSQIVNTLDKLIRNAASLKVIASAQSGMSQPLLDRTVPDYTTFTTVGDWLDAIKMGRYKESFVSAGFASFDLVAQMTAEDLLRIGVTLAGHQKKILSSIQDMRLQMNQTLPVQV

[5] = target: T3, Ephrin type-B receptor 3 (Homo sapiens); conditions: at 10 µM
[6] = target: T4, Ephrin type-B receptor 4 (Homo sapiens) (UniProt P54760); conditions: at 1 µM
T4 sequence (whole entry): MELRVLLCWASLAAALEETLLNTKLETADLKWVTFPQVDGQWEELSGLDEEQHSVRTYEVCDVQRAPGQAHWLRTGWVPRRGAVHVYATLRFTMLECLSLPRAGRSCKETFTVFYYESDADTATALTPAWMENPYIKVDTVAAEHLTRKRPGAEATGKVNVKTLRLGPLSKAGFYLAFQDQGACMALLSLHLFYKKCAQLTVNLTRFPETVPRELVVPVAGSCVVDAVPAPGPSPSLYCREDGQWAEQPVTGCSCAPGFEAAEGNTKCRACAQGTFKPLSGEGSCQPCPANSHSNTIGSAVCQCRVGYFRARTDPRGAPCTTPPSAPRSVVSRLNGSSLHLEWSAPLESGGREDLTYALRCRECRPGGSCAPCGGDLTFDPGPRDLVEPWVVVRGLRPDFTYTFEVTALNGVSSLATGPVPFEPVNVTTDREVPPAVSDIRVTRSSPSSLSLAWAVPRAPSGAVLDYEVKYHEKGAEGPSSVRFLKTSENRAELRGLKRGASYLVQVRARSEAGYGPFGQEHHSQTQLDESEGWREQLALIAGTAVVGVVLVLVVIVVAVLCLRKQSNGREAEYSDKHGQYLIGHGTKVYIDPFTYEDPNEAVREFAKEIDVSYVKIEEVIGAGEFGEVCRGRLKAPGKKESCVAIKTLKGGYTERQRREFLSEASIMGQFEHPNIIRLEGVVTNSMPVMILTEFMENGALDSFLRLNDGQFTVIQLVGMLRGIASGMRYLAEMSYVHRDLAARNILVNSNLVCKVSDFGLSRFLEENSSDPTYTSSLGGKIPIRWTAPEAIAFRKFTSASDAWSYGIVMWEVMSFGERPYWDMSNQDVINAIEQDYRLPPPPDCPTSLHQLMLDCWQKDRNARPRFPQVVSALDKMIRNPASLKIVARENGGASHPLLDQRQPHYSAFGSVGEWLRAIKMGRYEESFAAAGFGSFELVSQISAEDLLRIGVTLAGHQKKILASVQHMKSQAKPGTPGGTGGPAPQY

[7] = target: T4, Ephrin type-B receptor 4 (Homo sapiens); conditions: at 10 µM
[8] = target: Receptor tyrosine-protein kinase erbB-4 (Homo sapiens) (UniProt Q15303); conditions: at 1 µM
[9] = target: Receptor tyrosine-protein kinase erbB-4 (Homo sapiens) (UniProt Q15303); conditions: at 10 µM
[10] = target: Focal adhesion kinase 1 (Homo sapiens) (UniProt Q05397); conditions: at 1 µM
[11] = target: Focal adhesion kinase 1 (Homo sapiens) (UniProt Q05397); conditions: at 10 µM
[12] = target: Fibroblast growth factor receptor 1 (Homo sapiens) (UniProt P11362); conditions: at 1 µM
[13] = target: Fibroblast growth factor receptor 1 (Homo sapiens) (UniProt P11362); conditions: at 10 µM
[14] = target: Fibroblast growth factor receptor 2 (Homo sapiens) (UniProt P21802); conditions: at 1 µM
[15] = target: Fibroblast growth factor receptor 2 (Homo sapiens) (UniProt P21802); conditions: at 10 µM
[16] = target: Fibroblast growth factor receptor 3 (Homo sapiens) (UniProt P22607); conditions: at 1 µM
[17] = target: Fibroblast growth factor receptor 3 (Homo sapiens) (UniProt P22607); conditions: at 10 µM
[18] = target: Fibroblast growth factor receptor 4 (Homo sapiens) (UniProt P22455); conditions: at 1 µM
[19] = target: Fibroblast growth factor receptor 4 (Homo sapiens) (UniProt P22455); conditions: at 10 µM
[20] = target: Tyrosine-protein kinase Fer (Homo sapiens) (UniProt P16591); conditions: at 1 µM

Chain of Receptor tyrosine-protein kinase erbB-4 (Homo sapiens) (Q15303 whole entry): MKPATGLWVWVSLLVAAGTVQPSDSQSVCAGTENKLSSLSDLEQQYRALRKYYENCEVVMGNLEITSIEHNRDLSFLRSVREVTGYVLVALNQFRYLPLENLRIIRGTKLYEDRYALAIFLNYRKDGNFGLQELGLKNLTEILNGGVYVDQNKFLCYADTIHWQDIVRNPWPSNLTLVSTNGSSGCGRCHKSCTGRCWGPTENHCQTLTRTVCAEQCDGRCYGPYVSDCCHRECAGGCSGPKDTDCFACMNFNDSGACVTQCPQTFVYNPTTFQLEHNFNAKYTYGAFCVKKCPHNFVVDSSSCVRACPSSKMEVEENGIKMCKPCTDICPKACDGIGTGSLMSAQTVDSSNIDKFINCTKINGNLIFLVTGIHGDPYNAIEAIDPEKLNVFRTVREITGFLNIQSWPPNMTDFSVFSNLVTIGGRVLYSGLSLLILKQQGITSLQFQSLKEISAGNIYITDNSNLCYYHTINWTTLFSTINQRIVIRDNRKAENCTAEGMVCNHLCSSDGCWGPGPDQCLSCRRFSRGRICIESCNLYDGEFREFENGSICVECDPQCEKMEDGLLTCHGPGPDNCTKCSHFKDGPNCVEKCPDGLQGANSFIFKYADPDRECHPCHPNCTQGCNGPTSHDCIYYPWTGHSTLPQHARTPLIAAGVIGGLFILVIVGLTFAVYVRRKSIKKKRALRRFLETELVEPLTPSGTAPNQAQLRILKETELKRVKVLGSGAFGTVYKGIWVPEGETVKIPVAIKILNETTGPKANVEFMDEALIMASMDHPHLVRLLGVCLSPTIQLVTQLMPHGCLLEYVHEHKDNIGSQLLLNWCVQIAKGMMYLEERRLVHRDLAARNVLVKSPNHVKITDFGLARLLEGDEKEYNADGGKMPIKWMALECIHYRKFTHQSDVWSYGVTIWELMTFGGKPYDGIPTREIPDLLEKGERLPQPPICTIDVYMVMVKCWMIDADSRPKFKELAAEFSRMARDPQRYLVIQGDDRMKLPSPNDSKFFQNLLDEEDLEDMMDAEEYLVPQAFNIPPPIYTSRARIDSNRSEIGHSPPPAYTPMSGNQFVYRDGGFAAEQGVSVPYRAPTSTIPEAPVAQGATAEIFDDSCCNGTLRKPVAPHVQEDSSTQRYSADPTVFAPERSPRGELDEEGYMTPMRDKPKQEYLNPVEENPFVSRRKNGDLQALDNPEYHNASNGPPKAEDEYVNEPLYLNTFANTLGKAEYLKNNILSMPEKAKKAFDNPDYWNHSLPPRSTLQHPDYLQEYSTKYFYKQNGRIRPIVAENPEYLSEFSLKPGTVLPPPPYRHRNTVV
Chain of Fibroblast growth factor receptor 3 (Homo sapiens) (P22607 23-806 limits assumed): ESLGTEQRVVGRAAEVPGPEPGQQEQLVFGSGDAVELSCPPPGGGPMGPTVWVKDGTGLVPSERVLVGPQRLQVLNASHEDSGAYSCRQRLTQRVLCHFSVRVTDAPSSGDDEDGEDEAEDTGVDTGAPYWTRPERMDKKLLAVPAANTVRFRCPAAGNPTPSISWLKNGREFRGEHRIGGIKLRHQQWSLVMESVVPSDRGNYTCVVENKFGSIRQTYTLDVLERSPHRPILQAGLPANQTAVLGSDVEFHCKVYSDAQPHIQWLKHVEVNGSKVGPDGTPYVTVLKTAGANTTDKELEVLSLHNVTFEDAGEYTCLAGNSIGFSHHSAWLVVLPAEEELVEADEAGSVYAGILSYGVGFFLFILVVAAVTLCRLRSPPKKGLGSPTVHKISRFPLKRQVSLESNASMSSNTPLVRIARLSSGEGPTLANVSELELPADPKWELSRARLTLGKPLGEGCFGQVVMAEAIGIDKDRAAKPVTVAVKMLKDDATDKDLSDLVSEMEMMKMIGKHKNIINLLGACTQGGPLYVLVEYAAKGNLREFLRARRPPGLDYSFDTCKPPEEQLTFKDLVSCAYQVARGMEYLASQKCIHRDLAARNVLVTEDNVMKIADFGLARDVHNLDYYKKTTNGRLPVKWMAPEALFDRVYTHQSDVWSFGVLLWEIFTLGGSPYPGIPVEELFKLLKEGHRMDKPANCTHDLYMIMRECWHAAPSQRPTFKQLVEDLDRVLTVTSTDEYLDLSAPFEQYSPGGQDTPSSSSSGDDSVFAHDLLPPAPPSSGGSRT
Chain of Fibroblast growth factor receptor 4 (Homo sapiens) (P22455 22-802 limits assumed): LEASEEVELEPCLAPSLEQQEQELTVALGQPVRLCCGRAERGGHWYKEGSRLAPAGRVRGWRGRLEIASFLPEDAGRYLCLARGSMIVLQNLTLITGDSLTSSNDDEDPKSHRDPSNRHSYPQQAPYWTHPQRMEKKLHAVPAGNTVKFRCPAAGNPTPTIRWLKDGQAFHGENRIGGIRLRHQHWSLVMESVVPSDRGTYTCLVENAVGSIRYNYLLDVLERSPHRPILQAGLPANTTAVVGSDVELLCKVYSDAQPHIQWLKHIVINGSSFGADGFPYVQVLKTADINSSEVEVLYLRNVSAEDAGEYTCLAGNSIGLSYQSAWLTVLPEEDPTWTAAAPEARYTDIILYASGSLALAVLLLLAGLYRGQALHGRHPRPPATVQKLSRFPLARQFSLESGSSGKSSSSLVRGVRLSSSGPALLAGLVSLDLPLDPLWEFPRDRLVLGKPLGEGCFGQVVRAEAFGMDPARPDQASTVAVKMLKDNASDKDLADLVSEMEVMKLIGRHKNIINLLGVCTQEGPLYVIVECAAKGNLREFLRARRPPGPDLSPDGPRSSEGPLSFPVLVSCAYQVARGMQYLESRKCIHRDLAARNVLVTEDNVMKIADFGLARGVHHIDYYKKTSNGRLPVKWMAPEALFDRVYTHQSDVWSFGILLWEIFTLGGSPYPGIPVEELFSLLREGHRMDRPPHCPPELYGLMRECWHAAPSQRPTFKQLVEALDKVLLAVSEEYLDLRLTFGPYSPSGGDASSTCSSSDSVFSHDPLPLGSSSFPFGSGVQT
Chain of Fibroblast growth factor receptor 2 (Homo sapiens) (P21802 22-821 limits assumed): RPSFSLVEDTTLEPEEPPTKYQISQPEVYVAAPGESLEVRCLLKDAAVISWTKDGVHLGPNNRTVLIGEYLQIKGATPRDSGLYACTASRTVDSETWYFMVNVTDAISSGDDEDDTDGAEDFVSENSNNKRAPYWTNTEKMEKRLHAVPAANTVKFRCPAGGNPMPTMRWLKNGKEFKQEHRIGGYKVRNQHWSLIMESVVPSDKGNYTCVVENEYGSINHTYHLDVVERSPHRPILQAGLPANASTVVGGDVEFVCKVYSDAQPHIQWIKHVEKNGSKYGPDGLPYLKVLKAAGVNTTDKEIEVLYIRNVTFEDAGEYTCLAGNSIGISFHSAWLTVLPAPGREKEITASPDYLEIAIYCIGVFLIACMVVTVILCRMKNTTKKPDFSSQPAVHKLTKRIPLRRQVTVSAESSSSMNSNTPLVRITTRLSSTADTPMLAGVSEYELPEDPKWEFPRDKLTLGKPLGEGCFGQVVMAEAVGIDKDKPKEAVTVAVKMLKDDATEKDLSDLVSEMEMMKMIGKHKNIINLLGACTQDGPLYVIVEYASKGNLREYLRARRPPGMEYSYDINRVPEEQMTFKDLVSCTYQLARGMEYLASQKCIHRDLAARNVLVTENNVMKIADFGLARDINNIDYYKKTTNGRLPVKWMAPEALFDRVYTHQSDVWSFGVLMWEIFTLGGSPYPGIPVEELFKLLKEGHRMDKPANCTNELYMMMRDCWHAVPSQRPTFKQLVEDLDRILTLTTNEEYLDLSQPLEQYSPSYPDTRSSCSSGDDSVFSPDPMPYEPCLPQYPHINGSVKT
Chain of Fibroblast growth factor receptor 1 (Homo sapiens) (P11362 22-822 limits assumed): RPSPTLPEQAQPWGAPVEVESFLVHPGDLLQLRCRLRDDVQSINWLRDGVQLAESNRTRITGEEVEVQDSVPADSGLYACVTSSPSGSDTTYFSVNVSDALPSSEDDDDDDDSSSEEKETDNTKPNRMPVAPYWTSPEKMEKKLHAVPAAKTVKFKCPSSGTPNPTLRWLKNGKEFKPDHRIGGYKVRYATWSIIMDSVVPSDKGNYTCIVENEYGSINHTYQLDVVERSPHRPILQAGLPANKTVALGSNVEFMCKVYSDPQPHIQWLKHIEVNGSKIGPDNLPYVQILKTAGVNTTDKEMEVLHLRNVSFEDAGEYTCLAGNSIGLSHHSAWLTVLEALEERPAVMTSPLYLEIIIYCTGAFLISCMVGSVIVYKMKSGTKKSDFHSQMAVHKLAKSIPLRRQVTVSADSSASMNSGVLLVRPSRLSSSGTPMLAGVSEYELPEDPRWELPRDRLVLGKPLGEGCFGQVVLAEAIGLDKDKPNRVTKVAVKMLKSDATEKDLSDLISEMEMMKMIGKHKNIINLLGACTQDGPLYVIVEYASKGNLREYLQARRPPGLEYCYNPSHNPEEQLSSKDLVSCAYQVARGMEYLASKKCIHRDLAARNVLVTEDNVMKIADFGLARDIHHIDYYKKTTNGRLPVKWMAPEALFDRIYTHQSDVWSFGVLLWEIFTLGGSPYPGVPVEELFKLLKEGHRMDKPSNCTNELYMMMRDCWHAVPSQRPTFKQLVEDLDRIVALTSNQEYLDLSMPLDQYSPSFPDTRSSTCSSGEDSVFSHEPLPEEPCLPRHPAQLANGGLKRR

Row | Compound | residual activity [1] | residual activity [2] | residual activity [3] | residual activity [4] | residual activity [5] | residual activity [6] | residual activity [7] | residual activity [8] | residual activity [9] | residual activity [10] | residual activity [11] | residual activity [12] | residual activity [13] | residual activity [14] | residual activity [15] | residual activity [16] | residual activity [17] | residual activity [18] | residual activity [19] | residual activity [20]
1 | CO[C@H]1[C@@H](OC)C[C@H](C)[C@@H](OC)C2=CC(=O)C=C(NC(=O)/C(C)=C/C=C/[C@H](OC)[C@@H](OC(N)=O)/C(C)=C/[C@@H]1C)C2=O | 103% | 115% | 128% | 111% (inactive) | 102% | 94% | 113% | 92% | 67% | 110% | 91% | 82% | 93% | 104% | 105% | 112% | 102% | 109% | 94% | 110%
2 | Ic1cccc(CSc2nnc(-c3ccncc3)o2)c1 | 84% | 106% | 109% | 104% (inactive) | 101% | 84% | 84% | 94% | 91% | 96% | 90% | 98% | 71% | 99% | 82% | 106% | 93% | 112% | 98% | 93%
3 | Cn1cc(/C=C2\C(=O)Nc3ccc(S(N)(=O)=O)cc32)c2ccccc21 | 21% | 73% | 49% | 100% (inactive) | 117% | 57% | 11% | 94% | 85% | 103% | 42% | 19% | 5% | 10% | 3% | 17% | 14% | 118% | 69% | 35%
4 | COc1cc2ncnc(Nc3ccc(O)c(Br)c3)c2cc1OC | 10% | 65% | 1% | 99% (inactive) | 123% | 19% | 0% | 16% | -1% | 106% | 64% | 58% | 24% | 94% | 67% | 109% | 67% | 126% | 101% | 105%
5 | O=C1Nc2cc(Br)ccc2/C1=C1/Nc2ccccc2/C1=N\O | 42% | 33% | 22% | 100% (inactive) | 95% | 17% | 4% | 84% | 88% | 59% | 15% | 3% | 3% | 16% | 18% | 59% | 54% | 67% | 35% | 86%
6 | Oc1n[nH]c2nnc(-c3c(-c4ccccc4)nn4ccccc34)cc12 | 83% | 123% | 128% | 109% (inactive) | 103% | 86% | 80% | 92% | 75% | 98% | 91% | 108% | 92% | 95% | 91% | 97% | 102% | 115% | 90% | 96%
7 | Cc1ccc(NC2=CC(=O)c3sc(C)nc3C2=O)cc1 | 97% | 123% | 121% | 104% (inactive) | 99% | 98% | 96% | 77% | 88% | 96% | 99% | 106% | 112% | 100% | 92% | 107% | 118% | 101% | 90% | 92%
